Experimental data from ChEMBL document CHEMBL3988442, “University of Dundee, Small-Polar-MMV Screening Library” (2021).
Screen size: about 48,000 compounds; about 13,000 (27%) showed an effect of 50% or more. This is one part of the list.

These compounds were tested on Wolbachia pipientis (assay: Anti-Wolbachia Cell-Based Screen). Conditions: 5 µM.
Format: functional
Parameters: scale not given: in the data most compounds retested in dose-response had high values

SMILES	Percent Effect
Cc1nc(C2CCCN(C(=O)C3=NN(C(C)C)C(=O)CC3)C2)no1 (centres undefined)	-5.623%
CC(c1cccs1)N(C)C(=O)c1cc(CN(C)Cc2ccccc2)on1 (centres undefined)	-11.33%
O=C(c1cncc(N2CCC3(CC2)NCCNC3=O)n1)N1CCCCC1	-23.93%
CN1CC(C(=O)NCCc2ccc(F)c(Br)c2)CC1=O (centres undefined)	95.91%
CN(C)c1ncccc1NC(=O)COC1CCCC1	0.222%
CC(=O)N1CCC(Cc2cccc(-c3c(C)noc3C)n2)C1 (centres undefined)	135.5%
Cc1cc(C(=O)NC(C)C(=O)Nc2cc(F)ccc2C)nc(C)n1 (centres undefined)	-4.486%
COC1COC2(CCN(C(=O)c3cscn3)CC2)C1 (centres undefined)	-7.766%
COc1ccc(CC(=O)N2CCN(c3nccn3C)CC2)cc1.Cl	92.57%
CC(C)NC(=O)c1ccc2c(c1)nc1n2CCN(Cc2ccccc2)C1	112.9%
CCCN1CCC(C(=O)NCCN(CC)c2ccccc2C)CC1	6.668%
N#Cc1ccc(NCc2cccc(OCC3CCCO3)c2)nc1 (centres undefined)	63.12%
NC(=O)C1=NC2=NS(=O)(=O)c3ccccc3N2N1Cc1ccc(Br)cc1	9.157%
CC(C)C(=O)N1CCC(C)(c2cc[nH]n2)CC1	145.9%
CNC(=O)NC(=O)CNC(CC(F)(F)F)c1ccc(F)cc1 (centres undefined)	13.05%
Cc1nc([C@H]2C[C@@H]3CCN(Cc4cnn(C)c4)C[C@H]3O2)sc1C	3.707%
Cc1ccc(CNC(=O)C2CCN(C(=O)c3ccccc3)CC2)n1C	-7.91%
Cc1ccc(CN2CCc3ncnc(OC(C)C)c3CC2)s1.O=C(O)C(F)(F)F	-2.547%
Cc1nccn1-c1ccccc1CNC(=O)c1cn(CCN)nn1	1.636%
Cc1cncc(C2CCCN(Cc3cccn3C)C2)n1 (centres undefined)	4.46%

SMILES	Percent Effect
CC(C)C(=O)N1CC[C@@H]2CN(Cc3ccncc3)S(=O)(=O)[C@@H]2CC1	-1.309%
CNc1cc(C(=O)N(C)Cc2cc(-c3cccs3)n[nH]2)ccn1	11.01%
CCNC(=O)NC(=O)CNC(C)(C)c1ccc2c(c1)OCCO2	126.2%
COCCCC(=O)NS(=O)(=O)c1ccc2c(c1)OCCCO2	-8.462%
COc1ccc(-n2c(CCC(=O)O)nc3ccccc32)cc1CO	-17.89%
CNc1cncc(C2CCCN2Cc2ccn(C)n2)n1 (centres undefined)	90.43%
CC(C)CCN1C(=O)CC(N(C)Cc2nc3ccccc3c(=O)[nH]2)C1=O (centres undefined)	-3.315%
CCc1nc(CN2CCCN(C(=O)c3cn[nH]c3CC)CC2)cs1	9.391%
COc1cccc(-c2noc(-c3ccc(NCC(C)O)nc3)n2)c1OC (centres undefined)	-13.68%
CCOCCNC(=O)c1ccn(S(=O)(=O)c2ccc(C)cc2)c1	-5.067%
CN1CCC[C@H]1c1nc(-c2cncnc2N)no1	-19.35%
COc1ccccc1C(=O)NC(CC(=O)O)c1cccs1 (centres undefined)	13.12%
CCCS(=O)(=O)N1Cc2nccn2CC(CN2CCCC2)C1.O=C(O)C(F)(F)F (centres undefined)	-1.434%
Cc1ccc(-c2nnc(CN3CCCC(O)(CO)CC3)o2)n1C (centres undefined)	-4.067%
N#Cc1ccccc1C(=O)N1C[C@H]2CC[C@@H]1CN(Cc1ccccc1)C2	1.705%
CCc1ccc(C(C)NC(=O)CCc2nc(-c3nnc[nH]3)no2)cc1 (centres undefined)	0.9549%
O=C(O)C(F)(F)F.O=C1CC2(CCCCN2C(=O)Cc2ccccc2)CN1c1cccnc1 (centres undefined)	-0.631%
Cc1nc2c(c(N3CCCC(CO)C3)n1)CCN(Cc1ccco1)CC2 (centres undefined)	-5.863%
CCCN1CCN(C(=O)c2ccc(Cn3cc(Br)cn3)cc2)CC1	-5.49%
Cc1ccc(S(=O)(=O)NC2CCC(=O)NC2)cc1Br (centres undefined)	-11.56%

SMILES	Percent Effect
NC(=O)CN1CCCN(C(=O)c2ccn(-c3ccccc3)n2)CC1	-8.836%
CCNC(=O)NC(=O)CNC(C)(C)c1ccc2c(c1)OCO2	117.5%
Cc1cc(CN(C)CC2CCCCC2)no1	-1.2%
Cc1ccc(N2CCCC(NCC(=O)NC(C3CC3)C3CC3)C2)nn1 (centres undefined)	84.95%
COc1cc(C)nc(N2CCN(C(C)c3nc(C4CC4)no3)CC2)n1 (centres undefined)	4.237%
CCC(C)N(CC)C(=O)c1ccc2[nH]nnc2c1 (centres undefined)	122.8%
CCCS(=O)(=O)N1CCc2nc(N3CCOCC3)nc(N(C)C)c2C1	5.75%
COCc1cccc(C(=O)N(C)Cc2ncc(C)c(OC)c2C)c1	6.137%
Cc1cccc(C)c1OC1CN(Cc2cnc(-c3ccco3)nc2)C1	-6.327%
CS(=O)(=O)N1Cc2nccn2CC(Cn2ncccc2=O)C1 (centres undefined)	1.411%
COc1ccc2nc(CNC(=O)C3CC4(CCNCC4)CN3C)[nH]c2c1 (centres undefined)	101.4%
COc1cccc(CNC(=O)c2nc3c(o2)CN(C(=O)N(C)C)C3)c1	-21.04%
Cc1ncc(CNC(=O)N(C)Cc2ccc([S+](C)[O-])cc2)s1 (centres undefined)	-5.78%
CC(C)CC(NCc1ccsc1)c1ccccn1 (centres undefined)	110.4%
COc1cc2nc(C)n(CC(=O)O)c(=O)c2cc1OC	17.35%
CC1CCC2(CC1)Nc1ccccc1CO2 (centres undefined)	93.91%
O=C(Cc1ccc2c(c1)OCCCO2)Nc1nnn[nH]1	102.7%
Cc1nc(O)c2nnn(C[C@H]3CCCN3C(=O)CCC3CCCC3)c2n1	2.096%
CCNC(=O)C1(Cc2cc(-c3ccccc3)no2)CCCN(C(C)=O)C1 (centres undefined)	105.3%
